This is a sample that favours compounds with a hit; in the whole collection about 12% have one here.
Sfp PPTase inh: inhibitors of Bacillus subtilis Sfp phosphopantetheinyl transferase; Q9F4F7; Biochemical Sfp PPTase activity, qHTS; Potency, µM, inactives show largest response in the series, negative = inhibition, most hits filed as inhibitors; actives 3.5% (n = 310,000); AID 1490;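 further: the enzyme is Sfp with the accession as filed and its product quenches rhodamine fluorescence; 0% = enzyme reaction without inhibitor and -100% = no enzyme wells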
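Compounds were incubated with enzyme (final 15 nM) for 15 min at room temperature before substrate addition started the reaction. Fluorescence at 525 nm excitation, 598 nm emission was recorded immediately and after 30 minutes.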
BAZ2B inh: BAZ2B (human) inhibition; Q9UIF8; Potency, µM (titrated, usually from 114 µM), inactives show top-dose activity change, negative = inhibition, most hits filed as inhibitors; actives 4.4% (n = 360,000); AlphaScreen BAZ2B-H3K14Ac peptide displacement; further: on the % scale 0 is the no-effect control and ±100 the full control effect; nearly all actives have a fitted effect of over 60% in size
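AlphaScreen displacement: compounds (up to 110uM) incubated 30 min at room temperature with a preformed 50 nM BAZ2B/50 nM biotinylated H3K14Ac peptide complex in PBS pH 7.4 with Tween-20. Donor and acceptor beads at 10 ug/mL final added, 20 min light-protected before reading.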
PLK1 PBD inh: inhibitors of human PLK1 polo-box domain binding; P53350; Plk1 PBD binding of FITC phosphopeptide, fluorescence polarization; Potency, µM, for inactives: max response, negative = inhibition, most hits filed as inhibitors; actives 2.8% (n = 360,000); further: series mostly up to about 57 µM; on the % scale 0 is the no-effect control and ±100 the full control effect; nearly all actives have a fitted effect of over 65% in size
JMJD2A Tudor: blocks the human JMJD2A Tudor domain; AID 504339; O75164; AlphaScreen JMJD2A-Tudor / H3K4me3 peptide binding; actives 4.4% (n = 390,000); Potency, µM (highest dose often 114 µM), for the others: at the highest dose activity change, negative = inhibition, actives largely listed as inhibitors; further: on the % scale 0 is the no-effect control and ±100 the full control effect; nearly all actives have a fitted effect of over 50% in size
G9a block: inhibitors of human histone lysine methyltransferase G9a; Q96KQ7; G9a H3K9 monomethylation, AlphaScreen, 2 h; Potency, µM (titrated, usually from 102 µM), for inactives: at the top dose activity, negative = inhibition, hits mostly inhibitors; actives 8.8% (n = 350,000); AID 504332; further: on the % scale 0 is the no-effect control and ±100 the full control effect; nearly all actives have a fitted effect of over 75% in size
Target sequence (Q96KQ7 913-1193 limits assumed): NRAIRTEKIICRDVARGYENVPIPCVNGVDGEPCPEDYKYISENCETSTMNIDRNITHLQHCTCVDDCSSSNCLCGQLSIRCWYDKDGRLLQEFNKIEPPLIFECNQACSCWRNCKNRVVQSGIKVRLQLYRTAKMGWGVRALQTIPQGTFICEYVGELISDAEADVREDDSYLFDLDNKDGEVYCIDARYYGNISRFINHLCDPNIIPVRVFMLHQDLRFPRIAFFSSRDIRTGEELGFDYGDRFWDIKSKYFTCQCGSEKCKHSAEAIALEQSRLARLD
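Enzyme 20 nM + cpd, 15 min RT; add b-H3K9 pep 500 nM / SAM 20 uM; 2 h RT; anti-H3K9me1 Ab 0.5 ug/mL + SA donor / anti-rabbit acceptor beads 20 ug/mL each, 10 min; AlphaScreen read.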
HP1b chromo inh: HP1-beta chromodomain-methylated histone interaction inhibition. P83916. AlphaScreen HP1-beta / biotin-H3K9me3 peptide binding. Potency, µM (top dose mostly 114 µM), inactives show at the highest dose activity change, negative = inhibition, most hits filed as inhibitors. actives 0.56% (n = 390,000). AID 540317; further: nearly all actives have a fitted effect of over 70% in size
Target sequence (P83916 whole entry, looked up): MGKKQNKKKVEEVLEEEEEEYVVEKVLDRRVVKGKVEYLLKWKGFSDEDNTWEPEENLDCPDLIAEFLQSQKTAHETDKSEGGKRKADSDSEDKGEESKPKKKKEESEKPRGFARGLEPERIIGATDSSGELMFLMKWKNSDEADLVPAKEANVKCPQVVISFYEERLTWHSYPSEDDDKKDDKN
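Compound inhibition of the preformed complex between 50 nM HP1-beta and 50 nM biotinylated H3K9me3 peptide was read by AlphaScreen. Buffer was PBS pH 7.4 with 0.01% Tween-20. Incubations ran 30 min at room temperature, with 10 ug/mL donor/acceptor beads.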
The depositor's hits bear a star; ? = inconclusive; · = not tested or not shown; [ ] = dose if it differs, or a comment. The call rests on the fitted dose curve; in most records, active means well fitted curve in the direction sought with a large enough effect; inconclusive means small, poorly fitted or top-dose-only effect, or another doubt; inactive means no such curve, though single readings can be large; an effect the other way counts as inactive or inconclusive. Potency means the concentration at half of the fitted maximal effect.

SMILES	Sfp PPTase inh	BAZ2B inh	PLK1 PBD inh	JMJD2A Tudor	G9a block	HP1b chromo inh
O=c1c(N=Nc2ccccc2)c[nH]n1-c1ccccc1	·	·	3.0%	·	·	·
C[C@H]1CN([C@@H](C)CO)C(=O)c2cc(Br)cnc2O[C@@H]1CN(C)S(=O)(=O)c1ccccc1	·	·	-8.2%	·	·	·
Cc1ccccc1C(=O)NC(=S)Nc1cccc(NC(=O)C(C)C)c1	3.9%	-11.5%	-19.4%	?	8.91µM*	20.3%
CC1(C(=O)NCc2cccc(C(F)(F)F)c2)CCN1C1Cc2ccccc2C1 (stereo not given)	·	·	-8.7%	·	·	·
COC(=O)C1=C(C)N(Cc2ccccc2)C(=NCc2ccc(OC)cc2)N[C@H]1c1cccc(F)c1	-6.7%	?	-8.0%	?	79.4µM*	-0.4%
c1ccc(CNCc2nnc(-c3cc4ccccc4[nH]3)s2)cc1	·	·	·	-18.5%	·	·
N#C/C(=C(/O)c1ccc([N+](=O)[O-])cc1)c1nnc2n1CCCCC2	-8.0%	?	-6.5%	28.2µM*	50.1µM*	22.0%
CCn1c(/C=C/c2cc[n+](C)cc2)nc2ccccc21	-1.3%	?	-21.7%	?	35.5µM*	8.4%
Cc1ccc(Nc2c(-c3ccccn3)nc3ccc(C)cn23)cc1	-6.2%	·	3.8%	44.7µM*	?	8.4%
C#CCOCCOCCOCCNc1nc(N2CCN(C(=O)[C@H](Cc3cc4ccccc4[nH]3)n3cc([C@@H](N)C(C)CC)nn3)CC2)nc(N2CCN(C(=O)[C@H](Cc3cc4ccccc4[nH]3)n3cc([C@@H](N)CC(C)C)nn3)CC2)n1 (stereo not given in full)	?	35.5µM*	·	·	?	·
CCCN1CCC(=O)N(CCSc2ccc(Br)cc2)CC1	5.3%	·	·	-24.8%	·	17.8%
O=C(O)C1CSC2(c3ccc(F)cc3)CCC(=O)N12 (stereo not given)	7.0%	-16.8%	-11.5%	-8.2%	56.2µM*	37.4%
CSc1ccc(S(=O)(=O)NCC(=O)OCC(=O)N(C)CC(=O)Nc2ccc(F)cc2)cc1[N+](=O)[O-]	·	·	4.0%	-21.9%	·	10.9%
O=C(NNC(=O)c1ccccc1O)c1cc2ccccc2o1	·	9.5%	-4.0%	-8.5%	-40.7%[0.501 µM]	31.6%
Cc1cc(C)n(-c2cc(Cl)ccc2[N+](=O)[O-])n1	11.8%	9.3%	26.7µM*	-13.1%	5.9%	-4.8%
N#C/C(=C\c1ccc(O)c([N+](=O)[O-])c1)c1nc2ccccc2s1	-24.7%	25.1µM*	23.8µM*	20µM*	3.98µM*	?
CC1CCN(CCCCOc2ccccc2F)CC1	-6.4%	50.1µM*	29.9µM*	10µM*	-14.7%	0.9%
COc1ccc(/C=N/Nc2nnc(Cc3ccc(OC)c(OC)c3)c(=O)[nH]2)cc1OC	50.1µM*	?	-3.7%	?	2.7%[59 µM]	13.3%
COc1ccccc1CN1CCC2(CC1)CCN(C(=O)c1cccc(F)c1)CC2	23.8%	·	·	·	-5.3%[12.7 µM]	·
CCOc1ccc(-c2nnc(SCC(=O)NCCc3ccccc3)nc2-c2ccc(OCC)cc2)cc1	·	-7.3%	·	-20.5%	-4.5%[59 µM]	28.1%
CC1CN(CCOCCSc2ccc(Cl)cc2)CC(C)O1 (stereo not given)	-25.0%	50.1µM*	-1.7%	8.91µM*	?	?
O=C(Nc1nnc(S(=O)(=O)N2CCOCC2)s1)c1ccccc1Br	2.4%	-3.8%	-16.5%	-5.6%	79.4µM*	25.2%
Cc1ccc2c(=O)cc(CSc3ncn[nH]3)[nH]c2c1C	·	2.1%	·	0.3%	-1.1%[59 µM]	28.2%[57 µM]
CCCOc1cccc(C(=O)N2CCCCC2CCN2CCCCC2)c1 (stereo not given)	·	-9.7%	·	-18.6%	-4.0%[59 µM]	19.0%
COc1ccc(C(=O)COC(=O)/C=C/c2ccccc2)cc1	17.7%	2.5%	3.2%	0.0%	51.9%	34.6%
CCOc1cc(C(=O)Nc2ccc(NC(C)=O)cc2)ccc1OCC(=O)N1CCCCC1	-6.5%	-27.8%	-9.7%	-0.3%	7.6%[59 µM]	9.4%
O=C(Cn1c(Cn2c(-c3cnccn3)nc3ccccc32)nc2ccccc21)c1ccc(OC(F)(F)F)cc1	·	·	-1.4%	·	·	·
Cc1ccc(NC2CCCN(C(=O)c3cn4cccc(C)c4n3)C2)cc1C (stereo not given)	14.6%	-25.3%	6.6%	-18.2%	?	6.1%
COc1ccc(CCNc2nc(C)nc3c2nnn3Cc2ccccc2)cc1	-22.1%	6.6%	0.7%	6.9%	23.8%	42.0%
Cc1nnc(NC(=O)CSc2nccn2-c2cccc(Cl)c2)s1	·	-10.9%	·	-20.3%	0.7%[59 µM]	8.6%[57 µM]
